Screening data (PubChem BioAssay)
Pol eta inh-1: inhibitors of human DNA polymerase eta | hit rate 1.2% among 390,000 | Potency, µM (highest dose often 114 µM), inactives show top-dose activity change, negative = inhibition, hits mostly inhibitors | recombinant Pol eta, fluorescent DNA replication assay | Q9Y253; also: potency is read from the fitted curve at half-maximal effect; % is scaled to controls: 0 for no effect and ±100 for the full control effect
Target sequence (Q9Y253 whole entry, looked up): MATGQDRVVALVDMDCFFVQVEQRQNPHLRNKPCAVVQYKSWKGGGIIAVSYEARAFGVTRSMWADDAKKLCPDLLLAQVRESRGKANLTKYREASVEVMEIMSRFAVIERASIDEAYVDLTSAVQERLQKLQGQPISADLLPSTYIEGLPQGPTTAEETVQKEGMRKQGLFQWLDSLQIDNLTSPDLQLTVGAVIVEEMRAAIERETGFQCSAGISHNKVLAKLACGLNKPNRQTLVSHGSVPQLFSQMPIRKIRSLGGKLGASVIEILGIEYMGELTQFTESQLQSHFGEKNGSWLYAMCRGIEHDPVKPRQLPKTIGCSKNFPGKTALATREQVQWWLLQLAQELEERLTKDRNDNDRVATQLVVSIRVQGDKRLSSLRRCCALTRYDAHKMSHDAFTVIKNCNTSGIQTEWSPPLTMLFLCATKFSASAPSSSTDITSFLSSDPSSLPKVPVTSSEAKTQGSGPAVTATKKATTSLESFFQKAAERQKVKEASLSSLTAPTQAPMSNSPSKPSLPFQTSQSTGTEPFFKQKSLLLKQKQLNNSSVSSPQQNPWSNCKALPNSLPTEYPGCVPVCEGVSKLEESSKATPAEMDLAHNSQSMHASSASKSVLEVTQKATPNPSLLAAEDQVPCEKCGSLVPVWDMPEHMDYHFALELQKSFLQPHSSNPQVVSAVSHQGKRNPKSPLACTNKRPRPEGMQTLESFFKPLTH
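Pol eta at 10 nM preincubated with compounds 15 min at room temperature; reaction started with fluorescent substrate (50 nM final) and read kinetically at 0 and 10 min.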
PI5P4K alpha inh: blocks human PI5P4K alpha kinase activity; P48426; max response, %; AID 652105; PI5P4Kalpha enzyme, ADP-Glo luminescence, 60 min; hits give low values; hit rate 1.2% among 330,000; active = max response of -50% or lower; inconclusive = between -30% and -50%; inactive = -30% or higher; also: value at the top dose of about 77 µM; % is scaled to controls: 0 for no effect and ±100 for the full control effect
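Single end-point luminescence (ADP-Glo) quantified ADP from PI5P4Kalpha turnover; ATP 5 microM final, 1 h at RT, 0.1% CHAPS and 0.28 mM EGTA in HEPES pH 7.4.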
Pol kappa inh-1: inhibitors of human DNA polymerase kappa; purified Pol kappa, fluorescent DNA synthesis assay, 10 min; Potency, µM (highest dose often 107 µM), inactives show at the highest dose activity, negative = inhibition, most hits filed as inhibitors; hit rate 0.53% among 400,000; also: potency is read from the fitted curve at half-maximal effect; % is scaled to controls: 0 for no effect and ±100 for the full control effect
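Readout: fluorescence, taken kinetically at 0 and 10 min. Conditions: 10 nM Pol kappa, 15 min RT compound preincubation, 50 nM substrate final. Controls: enzyme-free buffer wells.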
Pol beta inh: blocks human DNA polymerase beta activity. Pol beta primer extension/strand displacement, fluorescence kinetic. hit rate 1.3% among 340,000. P06746. Potency, µM (top dose mostly 114 µM), without a hit: at the top dose activity change, negative = inhibition, most hits filed as inhibitors; also: potency is read from the fitted curve at half-maximal effect; % is scaled to controls: 0 for no effect and ±100 for the full control effect
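Enzyme-only controls used 10 nM Pol beta; buffer lacking enzyme served as negative control. Compound preincubated 15 min, then 50 nM substrate added; 0 and 10 min reads at room temperature.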
POLI inh: DNA polymerase iota (human) inhibition. Pol iota fluorescent replication assay, 10 min. Potency, µM (top dose mostly 115 µM), for the others: at the top dose activity, negative = inhibition, hits mostly inhibitors. hit rate 1% among 390,000; also: potency is read from the fitted curve at half-maximal effect
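Pol iota at 10 nM preincubated 15 min with compounds at room temperature; reaction started with fluorescent substrate, 50 nM final. Fluorescence read kinetically at 0 and 10 min; buffer-only wells as negative control.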
PI4K2A inh: inhibitors of human PI4K2A. Q9BTU6. hit rate 0.13% among 420,000. purified PI4K2A, ADP-Glo luminescence, 1 h; hits give low values. activity change, negative = inhibition, % at 76.9 µM. AID 1346378; in the data active = activity change below about -50%; inconclusive = mostly about -30% to -49%;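 also: -100% = wells without enzyme as full effect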
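Compounds are screened against recombinant PI4K2A using PI as substrate and ATP, the latter dispensed at 300 microM. Reactions run one hour at ambient temperature before ADP-Glo detection; full inhibition defined by wells lacking enzyme.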
GALK confirm: confirmation of human galactokinase (GALK) inhibitors | purified GALK, Kinase-Glo ATP depletion luminescence | Potency, µM (titrated, usually from 115 µM), inactives show at the highest dose activity, negative = inhibition, usual class: inhibitors | AID 2015 | hit rate 70% among 150 | shares compounds with Pol eta inh-1
Redox cycling: generates H2O2 by redox cycling, flagging GALK artifacts. AID 2035. shares compounds with Pol eta inh-1. hit rate 40% among 150. Potency, µM (highest dose often 115 µM), for the others: at the top dose activity change, negative = H2O2 signal, usual class: inhibitors. Phenol red-HRP H2O2 redox cycling, absorbance 600 nm
HEK293 tox: HEK-293 cytotoxicity, GALK inhibitor secondary | Potency, µM (titrated, usually from 46.1 µM), without a hit: at the highest dose activity change, negative = cytotoxicity, usual class: inhibitors | shares compounds with Pol eta inh-1 | HEK-293 viability, ATP luminescence (CellTiter-Glo), 24/48 h | hit rate 10% among 170; also: potency is read from the fitted curve at half-maximal effect; % is scaled to controls: 0 for no effect and ±100 for the full control effect
Pol kappa inh-2: Pol kappa (human) inhibition, cherry-pick confirmation. shares compounds with Pol eta inh-1. purified Pol-kappa, fluorescent strand-displacement substrate. hit rate 76% among 920. Potency, µM, hits mostly inhibitors. AID 720501; also: potency is read from the fitted curve at half-maximal effect
Pol eta inh-2: confirmation of human DNA polymerase eta inhibitors; shares compounds with Pol eta inh-1; hit rate 64% among 2,600; Potency, µM, most hits filed as inhibitors; Pol eta primer extension, TAMRA/BHQ fluorescence, 10 min; AID 720502; also: potency is read from the fitted curve at half-maximal effect
* hit, by the source's call; ? = inconclusive; . = no result given; ! = not confirmed by another sample; [ ] = dose if it differs, or a comment. The list is not random: actives were taken first. Their share in the collection is about 2.8%. Unless noted, calls follow the shape of the dose curve; as a rule, active = well fitted curve in the direction sought with a large enough effect; inconclusive = small, poorly fitted or top-dose-only effect, or another doubt; inactive = no such curve, though single readings can be large; an effect the other way counts as inactive or inconclusive.

SMILES	Pol eta inh-1	PI5P4K alpha inh	Pol kappa inh-1	Pol beta inh	POLI inh	PI4K2A inh	Pol eta inh-2	others
COc1ccc(-n2c(=O)c(-c3cccs3)nc3cnc(N(C)C)nc32)cc1	.	.	-5%[60.1 µM]	.	.	.	.
CCOc1ccc(Cc2c(C)[nH]c3ccc(C(=O)O)cc3c2=S)cc1	50µM*	-18	?	?	?	-1	?
CCOC(=O)[C@@]12CCCC3=C1N(CCC3)C(=O)[C@H]2CC(=O)NCc1cccc(C(F)(F)F)c1	.	.	.	.	.	1	.
COc1cc(/C=C2/C(=O)NN(c3ccc(Cl)c(Cl)c3)C2=O)cc([N+](=O)[O-])c1O	20µM*	-88*	-86%	20µM*	18µM*	-8	30*	GALK confirm=33µM*;Redox cycling=-3%;HEK293 tox=13%
Cc1oc2c(cc(NS(=O)(=O)c3ccc(C(C)C)cc3)c3ccccc32)c1C(=O)O	45µM*	-23	?	50µM*!	?	-1	?	Pol kappa inh-2=?
C=C(C)CC(C)(C)C	.	.	13%[60.1 µM]	.	.	.	.
CC(C)S(=O)(=O)C1=NSC2=NC(=O)/C(=C\c3ccc(-c4cccc(C(=O)O)c4)o3)C(=N)N21	7.9µM*	-104*	28µM*	32µM*	5.6µM*	-7	30*	Pol kappa inh-2=17*
C=C(CCO)C1=CCN(S(=O)C(C)(C)C)[C@H]1CCO (stereo partly drawn)	-4%	-17	-19%	.	-10%	-3	.
COc1ccc(C(=O)N/N=C/c2cc(Br)ccc2O)cc1OC	-11%	-1	?	-91%	?	2	.
O=C1O/C(=C/Br)CCC1c1cccc2ccccc12 (stereo not drawn)	?	.	-9%[60.1 µM]	0%[57.1 µM]	-7%[58.9 µM]	6	.
COc1ccc(C2=NN(C(=O)CCCC(=O)O)C(c3cn(-c4ccccc4)nc3-c3ccccc3)C2)cc1 (stereo not drawn)	-20%	13	?	?	20µM*	-16	?	Pol kappa inh-2=0.38*
O=C(Nc1cccc([N+](=O)[O-])c1)c1ccc(-c2ccccc2)cc1	-14%	0	7%	36%	77%	5	.
CCOC(=O)c1c(C)sc(-c2c(-c3cc(C)ccc3C)[nH]c3c2c(=O)[nH]c(=O)n3C)c1O	.	.	-26%	?	89µM*	-17	?
CCOC(=O)c1ccccc1NC(=O)c1ccc2c(SCC(=O)O)c3c(nc2c1)CCCC3	50µM*	-11	-13%	2%	-11%	3	76*
COC(=O)C1C2C=CC3(CN(c4cccc(C)c4)C(=O)C13)O2 (stereo not drawn)	35µM*	-16	-25%	-28%	?	1	?
S=c1[nH]nc(-c2cc(-c3ccccc3)n[nH]2)n1/N=C/c1ccc(Br)s1	?	-13	?	18µM*	22µM*	2	?	Pol kappa inh-2=42*
CCOc1ccccc1NC(=O)C1CCN(S(=O)(=O)c2c(C)noc2/C=C/c2ccco2)CC1	-12%	.	-1%	17%	-19%	?	.
CCOC(=O)C(=O)Nc1nc(-c2ccc3c(c2)CCN3C(=O)C2CC2)c(C)s1	14µM*	4	-3%	-6%	-11%	-7	?
COc1ccc(CN(Cc2ccccc2)C(=O)CN2CCN(C)CC2)cc1COc1ccc(NC(C)=O)cc1	.	.	-11%	.	?	.	.
C[n+]1ccccc1/C=C1\Sc2ccccc2N1CCO	-8%	-10	-15%	-21%	86%	-4	.
O=C(Cn1ncc(Cl)c(Cl)c1=O)N1CCOCC1	-18%	1	-7%	1%	43%	7	.
CCOC(=O)C(=Cc1ccc(N(C)C)cc1)C(=O)c1ccccc1	.	8	.	.	.	1	.
O=C(NN1C(=O)/C(=C/c2ccc(O)c(O)c2)SC1=S)c1ccccc1	1.1µM*	-53*	40µM*	18µM*	22µM*	-3	?
C/C(=N\Nc1ccc(Cl)c(C(=O)O)c1)c1cccc2ccccc12	7.9µM*	-30	?	28µM*	16µM*	-3	27*
CC(C)CCNC(=O)C1CCCN(S(=O)(=O)c2ccc3c(c2)CC(C)N3C(=O)C2CC2)C1 (stereo not drawn)	-17%	3	16%	-5%	-10%	-4	.
SMILES	Pol eta inh-1	PI5P4K alpha inh	Pol kappa inh-1	Pol beta inh	POLI inh	PI4K2A inh	Pol eta inh-2	others
O=C(CCCn1c(=O)c2sccc2n(CC(=O)NCc2ccco2)c1=O)NCc1ccco1	79µM*	.	-10%	-1%	?	-4	?
Cc1ccc(C)n1-c1cccc(-c2nn[nH]n2)c1	.	.	.	.	.	.	?
CC(C)CC1=NN2C(=N)/C(=C\c3coc4ccccc4c3=O)C(=O)N=C2S1	20µM*	-53*	?	20µM*	?	-21	76*
O=C(O)c1c2c(nc3ccc(S(=O)(=O)N4CCC(C(=O)NC5CCCCCC5)CC4)cc13)CCCC2	20µM*	-27	79µM*	40µM*	?	-12	?
O=C(Nc1nnc(S(=O)(=O)N2CCCc3ccccc32)s1)c1ccccc1Cl	56µM*	.	4%	4%	16%	2	.	Pol kappa inh-2=?
CN1CSC2=C(C#N)C(c3cccc(OCc4ccccc4)c3)CC(=O)N2C1 (stereo not drawn)	-7%	?	-13%	4%	3%	-2	.
N#CC1(c2ccc(NC(=O)c3ccccc3)cc2)CCCC1	.	.	.	3%	.	.	.
COc1cc(C(=O)N/N=C/c2cc([N+](=O)[O-])cs2)cc(OC)c1OC	-13%	-7	-1%	0%	-2%	7	.
